Compound activity deposited in PubChem by several laboratories.
MPTP block – permeability transition pore inhibition | isolated mouse mitochondria, Ca2+ swelling absorbance, 30 min | inhibition, % at 10 µM | 360,000 compounds, 1.4% hits;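 active = inhibition of 50% or more, scaled per plate between neutral and stimulator controls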;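 also: 0% = DMSO wells given calcium and 100% = 1 mM EGTA wells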
Mdm2-MdmX inh – inhibitors of human Mdm2/MdmX interaction; inhibition, % at 8 µM; 330,000 compounds, 3% hits; SaOS-2 split-luciferase Mdm2/MdmX complementation, luminescence; O15151+Q00987;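 active = inhibition of at least 50% at 8 µM in the primary screen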
Target sequence (O15151 whole entry, looked up): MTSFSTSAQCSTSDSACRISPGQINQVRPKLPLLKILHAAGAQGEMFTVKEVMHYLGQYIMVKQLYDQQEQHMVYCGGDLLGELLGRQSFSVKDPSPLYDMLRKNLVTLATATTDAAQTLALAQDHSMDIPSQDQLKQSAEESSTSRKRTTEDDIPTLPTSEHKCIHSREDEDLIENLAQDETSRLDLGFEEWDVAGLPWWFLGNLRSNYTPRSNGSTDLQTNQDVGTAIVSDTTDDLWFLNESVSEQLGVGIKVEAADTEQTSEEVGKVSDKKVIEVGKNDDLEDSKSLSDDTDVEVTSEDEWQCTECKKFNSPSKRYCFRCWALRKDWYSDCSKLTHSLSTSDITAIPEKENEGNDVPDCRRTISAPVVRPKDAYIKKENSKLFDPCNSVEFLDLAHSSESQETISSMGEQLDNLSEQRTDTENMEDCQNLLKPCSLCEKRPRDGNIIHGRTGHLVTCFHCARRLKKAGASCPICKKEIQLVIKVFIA
Target sequence (Q00987 whole entry, looked up): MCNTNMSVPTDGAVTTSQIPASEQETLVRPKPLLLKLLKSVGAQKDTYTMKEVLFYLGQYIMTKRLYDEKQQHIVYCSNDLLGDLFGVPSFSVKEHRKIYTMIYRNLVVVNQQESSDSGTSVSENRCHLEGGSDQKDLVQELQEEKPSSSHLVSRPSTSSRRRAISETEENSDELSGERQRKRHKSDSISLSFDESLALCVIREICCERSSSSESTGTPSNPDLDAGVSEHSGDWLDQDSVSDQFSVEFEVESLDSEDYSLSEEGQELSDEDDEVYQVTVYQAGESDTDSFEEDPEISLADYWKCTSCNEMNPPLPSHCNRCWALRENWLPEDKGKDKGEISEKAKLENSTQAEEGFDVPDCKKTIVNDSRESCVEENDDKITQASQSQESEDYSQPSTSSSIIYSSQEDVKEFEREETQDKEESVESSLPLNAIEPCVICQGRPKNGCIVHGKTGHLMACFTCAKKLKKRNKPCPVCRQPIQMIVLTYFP
Beta cell apopt – beta cell apoptosis inhibition; INS-1E cytokine-induced death, ATP luminescence, 48 h; percent of positive-control rescue, neutral wells zero; protection from apoptosis, % (concentration not given with the values); 300,000 compounds, 0.8% hits;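 active = Every replicate reaches about 75%, or at least half do and their mean reaches it too, limit read from the data; inconclusive = At least half of replicates reach the limit but their mean does not; inactive = Under half of replicates reach the limit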;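 also: 0% = cytokine-treated negative control wells and 100% = positive control rescue; higher means more ATP so stronger rescue from cytokine killing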
CSC inhib – blocks cancer stem cells; cancer stem cell-like cells viability, luminescence; inhibition, % at 7.5 µM; 300,000 compounds, 1.1% hits; AID 2717; in the data active = inhibition above about 75%; inconclusive = no clear call, values can overlap the other calls; tested in HMLE shEcad cells
SKKanGAS inh – blocks kanamycin growth of S. pyogenes SKKanGAS strain. BacTiter-Glo, 6 h. inhibition, % at 7.5 µM. 300,000 compounds, 1.3% hits. AID 1662;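 active = mean replicate score, as percent of positive control median, at least 50; inconclusive = mean below 50 but one replicate at or above 50; inactive = mean and every replicate below 50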;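 also: strain carries kanamycin resistance gene driven by streptokinase promoter and grows in 40 µg/ml kanamycin; loss of luminescence reflects streptokinase promoter inhibition or plain growth inhibition; 0% = median of DMSO wells and 100% = positive control at its reference dose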
Calb FLC – C. albicans growth modulation with fluconazole | C. albicans CaCi-2 (fluconazole-resistant clinical isolate) + fluconazole, Alamar Blue growth, 48 h | growth inhibition, % (no concentration beside the values) | 300,000 compounds, 0.57% hits;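 active = growth inhibition above about 58% in most replicates, limit read from the data, passing the limit was not always enough; inconclusive = exactly half the replicates above a set limit; inactive = most replicates below a set limit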;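 also: all wells also contain fluconazole at 8 µg/ml as a sub-toxic cotreatment; 0% = median of DMSO wells and 100% = median of geldanamycin control wells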
Active calls of the source: *; ? = inconclusive; · = no result given. Compounds with a hit are over-represented: about 5.4% of the library has one in this group of screens.

SMILES	MPTP block	Mdm2-MdmX inh	Beta cell apopt	CSC inhib	SKKanGAS inh	Calb FLC
O=c1ccc(N=Nc2ccccc2)ccc1O	5	·	18	47	91*	101*
Cn1cc([N+](=O)[O-])c(C(=O)Nc2cc(Oc3ccccc3)cc([N+](=O)[O-])c2)n1	1	·	0	96*	7	30
COc1ccccc1OCCC(=O)OCC(=O)Nc1cc(S(=O)(=O)N2CCOCC2)ccc1Cl	0	-4	-7	-3	-5	14
CC(C)(C)c1ccc(C(=O)Nc2ccc(N3CCOCC3)cc2)cc1	0	29	7	79*	10	9
O=C(Nc1ccc(Oc2ccccc2)nc1)C1CCCCN1Cc1ccc(O)cc1 (configuration not stated)	0	1	·	5	2	-15
O=C(CN(c1ccc(Cl)c(C(F)(F)F)c1)S(=O)(=O)c1ccccc1)N/N=C/c1cccc2c1OCCO2	3	41	-5	10	54*	1
O=S(=O)(c1ccccc1)c1cnc(-c2ccccc2)nc1N1CCCC1	-1	2	11	6	15	1
COc1ccc(OCC(=O)Nc2ccc3oc(-c4ccncc4)nc3c2)cc1	4	-5	-9	-1	-1	37
Nc1ccccc1C(=O)NC(=O)Nc1ccc(Oc2ncc(Br)cn2)c(Cl)c1	3	·	·	·	·	·
O=C(O)C(c1ccccc1)N1C(=O)/C(=C\c2ccc(-c3ccc(Br)cc3)o2)SC1=S (configuration not stated)	6	9	·	·	109*	47
CCc1ccc(C(=O)NNc2ccc(F)cc2F)cc1	1	15	4	30	-8	93*
CC(C)=CCOc1ccc([C@@H]2COc3c(ccc4c3C=CC(C)(C)O4)C2)c(O)c1	4	47	42	102*	100*	0
O=c1c(Cl)c(NCc2ccc(F)cc2)cnn1C12CC3CC(CC(C3)C1)C2	0	-11	9	75*	-7	42
CCOc1ccc(NC(=O)c2cn(-c3ccc(OCC)cc3)c(=O)c3cc(OC)c(OC)cc23)cc1	2	19	1	8	6	86*
CCCOC(=O)c1c(-c2ccc(OC)cc2)oc2ccc(-c3ccc(OC)nc3)cc12	1	22	16	7	1	-12
Cc1c(C(=O)OCC(=O)N2CC(=O)Nc3ccccc32)oc2ccc(Br)cc12	-1	44	10	-11	-2	3
Nc1cccnc1Sc1cccc(Cl)c1	0	10	-11	·	-12	-13
CCN(CC)C(=O)c1ccc(CS(=O)(=O)c2ccc(Br)cc2)cc1	-1	4	-4	9	5	4
Cc1cc(C(=O)NCCCOC(C)C)c2ccccc2n1	-1	15	4	2	3	-6
O=C(Nc1ncc(Cc2ccccc2)s1)c1cccs1	-3	-104	-4	50	66*	10
Cc1cc(Nc2cccc(Cl)c2Cl)n2ncnc2n1	0	18	-6	-9	14	116*
CCCCCCCCCCCCOC(=O)C[N+](C)(C)C	·	40	15	44	113*	-5
FC(F)(F)c1cccc(NC(=S)NNC(=S)Nc2cccc(C(F)(F)F)c2)c1	·	44	97*	110*	101*	-5
O=C(Nc1ccc(F)cc1)c1ccccc1F	-2	27	3	7	-1	-2
O=C(Cn1nc2ccccc2n1)N/N=C/c1cc([N+](=O)[O-])ccc1O	-4	3	40	7	104*	?
SMILES	MPTP block	Mdm2-MdmX inh	Beta cell apopt	CSC inhib	SKKanGAS inh	Calb FLC
O=C1NC(=Nc2ccccc2)S/C1=C\c1cccnc1	4	31	·	-4	7	8
c1ccc(Nc2nc3ccccc3[nH]2)nc1	2	-17	·	5	62*	-9
O=C(NC1CCC(=O)N(CCOc2ccccc2)CC1)OCc1ccccc1 (configuration not stated)	-2	-2	-5	-4	-3	-13
c1ccc(-c2c3ccccc3nc3[nH]c4ccccc4c23)cc1	2	29	3	79*	96*	11
COc1ccc(CCNC(=O)C2CCN(c3nccc(C)n3)CC2)cc1	0	4	3	4	-6	-6
CCC(c1nnnn1-c1ccc2c(c1)OCCO2)N1CCN(C(=O)c2ccco2)CC1 (configuration not stated)	2	·	·	·	·	·
Cc1ccc2nc(Nc3nc(-c4ccccc4)cc(=O)[nH]3)nc(C)c2c1	1	35	-1	-6	95*	3
CC(C)CCSc1cc(NCCO)c([N+](=O)[O-])c2nonc12	5	15	3	20	1	-3
Cc1nc(N2CCN(c3ccccn3)CC2)c2c(C)c(C(=O)N3CCN(c4ccc(F)cc4)CC3)sc2n1	0	38	6	·	36	1
Oc1ccccc1/C=N/NC(=S)NCCc1ccccc1	2	·	10	38	96*	10
NC(=O)c1ccc(Nc2nnc(-c3ccc(O)cc3)c3ccccc23)cc1	0	-8	-3	2	26	85*
Cc1ccc2nc(Nc3nc(C)cc(-c4ccccc4)n3)[nH]c(=O)c2c1	2	38	22	3	86*	9
Cc1cnc(NC(=O)c2cc3c(C)nn(Cc4ccccc4Cl)c3s2)s1	-1	41	-2	35	54*	-6
COc1ccc(CNCc2ccccc2C(F)(F)F)cc1	0	17	·	4	-4	-3
Cc1cc(Cl)ccc1OCC(=O)NCc1ccncc1	1	8	5	-8	-8	1
CCSC(=S)c1c(C)[nH]n(-c2ccccc2)c1=O	15	16	1	27	57*	9
Cc1cc(Cl)c(OCCOCCN2CCC(C)CC2)c(Br)c1	12	14	11	40	-12	-27
CC(C)(C)c1cc(OC(=O)c2ccccc2F)ccc1O	0	8	-5	-19	9	17
Cc1nc2sccn2c(=O)c1CCN1CCC(=C(c2ccc(F)cc2)c2ccc(F)cc2)CC1	-2	37	-2	79*	-1	·
CCOc1cc(/C=N/n2cnnc2)ccc1OS(=O)(=O)c1ccc(C)cc1	1	-23	5	-9	-22	43
O/N=C/c1cc(Cl)ccc1OCc1cccc2ccccc12	·	10	2	2	80*	1
Cc1ccc(NC(=O)CSc2nnc(Cc3csc(C)n3)o2)cc1	0	-43	-5	2	·	·
O=C(Nc1ccc(F)c(Cl)c1)C1Cc2c(-c3ccco3)ccnc2O1 (configuration not stated)	2	·	·	·	·	·
COc1cccc(C(=O)C(C#N)=C(SC)SC)c1	4	34	36	83*	2	-2
Cc1cccc(C(=O)Nc2ccc(NC(=O)c3cccc(C)c3)cc2)c1	1	·	·	·	·	·
O=C(NC(=S)NNC(=O)c1ccccc1O)c1ccccc1	3	18	·	21	93*	21
O=C(Nc1cc(C(F)(F)F)ccc1F)C1CCCCC1	-2	-21	-2	11	1	4
